Measured values taken from PubChem BioAssay (NCI).
Compounds without any hit were thinned out: in the full panel of roughly 83,000, 20% have a hit.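 Values shown are percent growth following 48 h exposure of cells in 96-well plates to a single concentration of compound; below 10 was considered active.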 Unmarked numbers belong to inactive results. Activity calls are given as the source filed them.

Columns and labels:
Experiment in all cases: NCI-60 one-dose screen, 48 h (100 = growth as untreated, 0 = no growth, -100 = all killed)
Settings in all cases: 10 µM unless noted
NCI-H23 lung = tested on: NCI-H23 lung
NCI-H226 lung = tested on: NCI-H226 lung
NCI-H322M lung = tested on: NCI-H322M lung
HOP-62 NSCLC = tested on: HOP-62 NSCLC
NCI-H460 lung = tested on: NCI-H460 lung
NCI-H522 lung = tested on: NCI-H522 lung
A549/ATCC NSCLC = tested on: A549/ATCC NSCLC
786-0 renal = tested on: 786-0 renal
COLO 205 colon = tested on: COLO 205 colon
DU-145 prostate = tested on: DU-145 prostate
K-562 leukemia = tested on: K-562 leukemia
MALME-3M melanoma = tested on: MALME-3M melanoma
MDA-MB-231 breast = tested on: MDA-MB-231 breast
RXF 393 renal = tested on: RXF 393 renal
SF-268 CNS = tested on: SF-268 CNS
SF-295 CNS = tested on: SF-295 CNS
SF-539 CNS = tested on: SF-539 CNS
UACC-257 melanoma = tested on: UACC-257 melanoma
M14 melanoma = tested on: M14 melanoma
HCT-15 colon = tested on: HCT-15 colon

Row | SMILES | growth (NCI-H23 lung) [%] | growth (NCI-H226 lung) [%] | growth (NCI-H322M lung) | growth (HOP-62 NSCLC) [%] | growth (NCI-H460 lung) [%] | growth (NCI-H522 lung) [%] | growth (A549/ATCC NSCLC) [%] | growth (786-0 renal) [%] | growth (COLO 205 colon) | growth (DU-145 prostate) [%] | growth (K-562 leukemia) [%] | growth (MALME-3M melanoma) [%] | growth (MDA-MB-231 breast) [%] | growth (RXF 393 renal) [%] | growth (SF-268 CNS) [%] | growth (SF-295 CNS) | growth (SF-539 CNS) [%] | growth (UACC-257 melanoma) [%] | growth (M14 melanoma) [%] | growth (HCT-15 colon) [%]
1 | O=c1cc(-c2cccnc2)oc2c1ccc1ccccc12 | 69.9 | 91.5 | 117% | 88.6 | 70.4 | 62 | 65.6 | 81.3 | 80.5% | 88.6 | 53.9 | 156 | 70.7 | 68 | 54.8 | 70.1% | 54.6 | 82.9 | 103 | 72.7
2 | N#CCNc1ccccc1N | 86.6 | 101 | 82% | 85.2 | 101 | 65.4 | 92.2 | 99 | 90.2% | 106 | 97.3 | 96.2 | 101 | 110 | 102 | 106% | 103 | 98.3 | 93.4 | 108
3 | O=c1c(O)cccn1CCCNCCCN(CCCn1cccc(O)c1=O)CCCn1cccc(O)c1=O | 97.7 | 95 | 94.5% | 106 | 99 | 117 | 105 | 107 | 125% | 112 | 117 | 108 | 96 | 121 | 94 | 102% | 108 | 121 | 103 | 99.2
4 | O=C1CC(C(F)(F)F)=NN1C(=O)c1nn(-c2ccc(Cl)cc2)cc1O | 101 | 79.8 | 15.6% | 70.2 | 71.2 | 89.9 | 91.2 | 97.7 | 125% | 83.6 | 96.7 | 146 | 81.9 | 78.1 | 56.7 | 81.3% | 82.7 | 111 | 88.4 | 69.9
5 | O=C(CCc1nnc(SCc2ccccc2)s1)c1nc2ccccc2[nH]1 | 96.4 | 102 | 92.9% | 105 | 105 | 84.4 | 86.3 | 91.2 | 117% | 107 | 80.2 | 83.8 | 77.9 | 108 | 100 | 92.1% | 109 | 111 | 108 | 81
6 | O=C(c1nn(-c2ccc(Cl)cc2)cc1O)n1nc(C(F)(F)F)cc1-c1ccccc1 | 32.8 | 52.7 | -1.34% (active) | 34.6 | 34.9 | 21.2 | 47.4 | 42.9 | 7.24% (active) | 49.2 | 18.6 | 107 | 54.6 | 55.1 | 42.3 | -0.429% (active) | 45.6 | 53.3 | 43.4 | 30.2
7 | COc1ccc2nc(-c3ccc(-n4cncc4-c4ccc(OC)c(N)c4)cc3)sc2c1 | 108 | 108 | 95.3% | 116 | 100 | 82 | 93.5 | 111 | 105% | 119 | 90.6 | 131 | 104 | 113 | 109 | 99.8% | 105 | 109 | 110 | 97.4
8 | Nc1nc(SCC2(CCl)COC2)c2[nH]cnc2n1 | 97.1 | 100 | 102% | 89.7 | 107 | 80.2 | 97.8 | 99.4 | 106% | 116 | 90.6 | 88.8 | 104 | 113 | 98.5 | 110% | 99.6 | 99.1 | 97 | 99.6
9 | CCCc1nn(C)c2c(=O)[nH]c(-c3cc(S(=O)(=O)N4CCN(C)CC4)ccc3OCC)nc12 | 99 | 102 | 101% | 104 | 114 | 88.9 | 96.2 | 98.5 | 99.8% | 113 | 97.9 | 102 | 90.5 | 120 | 119 | 93% | 111 | 97.9 | 102 | 103
10 | Cc1c(NCc2nnc3n(Cc4ccccc4)c(=O)c4c5c(sc4n23)CCCC5)c(=O)n(-c2ccccc2)n1C | 92.4 | 94.8 | 92.2% | 105 | 98.9 | 71.3 | 66.7 | 72.3 | 101% | 75.6 | 53.5 | 113 | 96.5 | 84.5 | 74.1 | 67.2% | 103 | 80.9 | 83.2 | 94.6
11 | COC1CC2CCC(C)C(O)(O2)C(=O)C(=O)N2CCCCC2C(=O)OC(C(C)CC2CCC(O)C(OC)C2)CC(=O)C(C)C=C(C)C(O)C(OC)C(=O)C(C)CC(C)/C=C/C=C/C=C1C (stereo not given) | 49.2 | 48.6 | 39.4% | 51.3 | 43.1 | 42.7 | 36.8 | 43 | 64.7% | 42 | 70.4 | 21.1 | 52.4 | 20.4 | 57.2 | 16.6% | 35.8 | 50.8 | 48.5 | 46.2
12 | COc1cc(C2C=C(c3ccc(C)cc3)Nc3nc(SC)[nH]c(=O)c32)ccc1Oc1ccnc2cc(Cl)ccc12 (stereo not given) | 80.7 | 79.7 | 84% | 113 | 70.2 | 75 | 63.1 | 85.1 | 101% | 64.5 | 75.6 | 80.1 | 73.6 | 83.4 | 59.6 | 70.1% | 100 | 62.7 | 85.1 | 64
13 | O=C(O)c1ccc(NC(=O)c2ccc(Nc3ccnc(C(F)(F)F)c3)cc2)cc1 | 98.4 | 100 | 121% | 103 | 113 | 103 | 103 | 103 | 101% | 106 | 94.1 | 103 | 109 | 97.9 | 98 | 108% | 104 | 99.6 | 107 | 92.1
14 | CCCCSc1cc(C)nc(N)n1 | 95.9 | 98.6 | 97.1% | 91.5 | 103 | 94.9 | 97.8 | 95.6 | 112% | 105 | 94.8 | 96.4 | 104 | 105 | 98.8 | 102% | 95.7 | 109 | 99.2 | 91.1
15 | CC(C)C(=O)Cc1cnccn1 | 93.7 | 110 | 103% | 106 | 103 | 109 | 96.5 | 109 | 113% | 111 | 114 | 111 | 119 | 106 | 114 | 91% | 105 | 97.8 | 112 | 107
